Source: PubChem
esBAF inh – SWI/SNF esBAF complex inhibition. reporter increase, % at 12.5 µM. 350,000 tested, 2% active. AID 602393. mouse ES cells, Bmi1-luciferase knock-in reporter, 24 h; 100% = twice the neutral-well signal; in the data active = activation above about 40%; inconclusive = no clear call, values can overlap the other calls;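 note: 0% = median of the plate's neutral control wells and 100% = double that signal; a rise in the Bmi1 reporter signal indicates esBAF inhibition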
ssDAF-12 act – activators of S. stercoralis DAF-12 nuclear receptor; HEK293 ssDAF-12/GRIP1 lit1-tk-luc reporter, luminescence; % of 3 µM dafachronic acid response; AID 652126; 370,000 tested, 1% active; activation, % at 6.8 µM;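 active = activation above the mean over all tested compounds plus 3 SD, cut at about 0.9% in these data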;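 note: 0% = DMSO-only wells and 100% = 3 µM delta7-dafachronic acid wells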
hgDAF12 agonist – hgDAF-12 agonism, primary luciferase screen. HEK293 GAL4-hgDAF12 UAS-luciferase reporter, agonist luminescence; normalized to butyrate control. activation, % at 6.8 µM. 370,000 tested, 1.8% active;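 active = activation above a cutoff set at the mean of all screened compounds plus 3 SD, cut at about 10% in these data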;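 note: 0% = DMSO wells and 100% = sodium butyrate wells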
DAX1 inh – inhibitors of DAX1 repression of SF-1 activated StAR promoter. HEK293T StAR-luciferase reporter, SF-1/DAX-1 repression relief. inhibition, % at 6.8 µM. 370,000 tested, 1.1% active. AID 652010;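 active = inhibition above the mean over all tested compounds plus 3 SD, cut at about 3.6% in these data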;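 note: 0% = DAX-1 cells with DMSO and 100% = cells lacking DAX-1 with DMSO; higher inhibition means more luminescence from relief of DAX-1 repression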
Wnt act – Wnt/beta-catenin pathway activation. activation, % at 9.35 µM. Wnt/beta-catenin reporter cell assay, activator, plate reader. AID 743398. 300,000 tested, 1.2% active; in the data active = activation above about 30%, passing the limit was not always enough; inconclusive = no clear call, values can overlap the other calls;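 note: 0% = neutral control wells and 100% = positive control wells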
hcDAF-12 act – activators of H. contortus DAF-12 nuclear receptor; activation, % at 6.8 µM; 370,000 tested, 1.4% active; HEK293 hcDAF-12 lit1-tk-luc reporter, luminescence; 0% DMSO, 100% Δ7-dafachronic acid;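 active = activation above the mean of all tested compounds plus 3 SD, cut at about 5.5% in these data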;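 note: 100% = response to 3 µM Δ7-dafachronic acid high control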
DAX1 inh confirm – NR0B1 (human) inhibition, confirmation. AID 652134. inhibition, % at 6.8 µM. HEK293T StAR-promoter luciferase reporter, SF-1/DAX-1 repression. 2,400 tested, 87% active. shares compounds with DAX1 inh;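 active = inhibition above the average of every tested compound plus 3 SD, cut at about 3.8% in these data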;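 note: 0% = DAX-1 cells with DMSO and 100% = no DAX-1 control cells with DMSO; active compounds raise luminescence by relieving repression of the StAR reporter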
Target sequence (P51843 whole entry, looked up): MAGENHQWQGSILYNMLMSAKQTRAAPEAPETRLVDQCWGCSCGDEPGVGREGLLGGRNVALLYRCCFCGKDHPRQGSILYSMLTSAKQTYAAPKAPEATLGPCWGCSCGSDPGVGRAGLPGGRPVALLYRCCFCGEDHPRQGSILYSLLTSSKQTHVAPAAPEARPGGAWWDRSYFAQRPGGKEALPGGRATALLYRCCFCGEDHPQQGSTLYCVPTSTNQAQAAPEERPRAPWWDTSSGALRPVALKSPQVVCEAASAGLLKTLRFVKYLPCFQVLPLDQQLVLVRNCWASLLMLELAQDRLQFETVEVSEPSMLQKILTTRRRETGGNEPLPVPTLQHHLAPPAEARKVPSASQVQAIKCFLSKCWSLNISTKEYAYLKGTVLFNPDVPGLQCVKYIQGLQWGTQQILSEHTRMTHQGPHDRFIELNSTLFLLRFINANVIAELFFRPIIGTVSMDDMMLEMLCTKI
SF1 mutant ctr – counter-screen for DAX1 inhibitors: nonselective inhibitors with SF-1 AF2 mutant | 2,400 tested, 78% active | HEK293 StAR-luciferase, luminescence | inhibition, % at 6.8 µM | shares compounds with DAX1 inh;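 active = inhibition above the mean of all tested compounds plus 3 SD, cut at about 3% in these data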;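 note: 0% = DAX-1 transfected cells with DMSO and 100% = cells without DAX-1 with DMSO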
* marks the source's active call; other numbers are inactive results; ? = inconclusive; · = not tested or not shown. Compounds with a hit are over-represented: about 4.2% of the library has one in this group of screens.

SMILES	esBAF inh	ssDAF-12 act	hgDAF12 agonist	DAX1 inh	Wnt act	hcDAF-12 act	DAX1 inh confirm	SF1 mutant ctr
COc1ccc(OC)c(-c2nnc3n2N=C(c2ccc(OC)c(OC4CCOC4)c2)CS3)c1 (configuration not stated)	-52	-2	-3	4.9*	-5	-4	19*	-10
CCN(CC)CCCn1c2c(c(SCC(=O)Nc3cccc(C)c3C)nc1=O)CCC2	·	-1	2	7.2*	-2	2	7.7*	6.3*
COc1ccccc1OCC(=O)Nc1ccncc1	0	0	-2	0	2	-1	·	·
Cc1[nH]n(-c2cccc(Cl)c2)c(=O)c1C=NCc1ccco1	·	1	12*	5.8*	8	4	8.3*	5.1*
N#Cc1cc2c(nc1SCC(N)=O)CCCCC2	32	0	5	4.8*	·	3	7.3*	4.5*
Cc1ccc(OCC(=O)Nc2ccc3c(c2)OCO3)c(C)c1	·	-1	13*	6.5*	13	4	7.2*	5.7*
O=C(Cc1ccncc1)NCC[C@@H]1CC[C@@H](NC(=O)C2CCCC2)[C@H](CO)O1	-2	·	·	·	·	·	·	·
Cc1ccc2nc(-c3ccccc3)c(Cc3ccccc3C(F)(F)F)n2c1	22	0	9	4.7*	21	4	3.8*	3.8*
O=C(NCCc1cccc(Cl)c1)c1ccc2c(c1)OCO2	·	1	10	11*	45*	5.6*	13*	6.8*
COC(=O)[C@H]1C[C@@]2(O)CN(S(=O)(=O)c3ccc(C)cc3)C[C@@]2(OC(=O)NCc2ccc(OC)c(OC)c2)C[C@H]1C(=O)OC	-1	-1	1	5.5*	-3	-1	1	0
O=C(c1ccc2oc(CCCc3ccccc3)nc2c1)N1CCCC1	71*	1.0*	11*	9.0*	35*	5.8*	9.5*	6.9*
CCc1nnc(NC(=O)c2c(OC)cccc2OC)s1	-8	-1	0	-1	·	0	·	·
Cc1c(O)ccc(/C=N/Nc2nc(-c3cccnc3)nc3ccccc23)c1O	·	-2	-1	-2	21	-2	·	·
CNc1nnc(SCC(=O)c2cc(C)n(C3CC3)c2C)s1	34	-1	5	5.0*	-1	3	6.7*	3
CC(=O)N(C)C[C@@H]1Oc2cc(C#Cc3ccccn3)ccc2S(=O)(=O)N([C@@H](C)CO)C[C@@H]1C	3	·	·	·	·	·	·	·
CN1C(=O)c2cc(NC(=O)C3CCOCC3)ccc2OC[C@@H]2O[C@H](CC(=O)NC3CCCC3)CC[C@@H]21	0	·	·	·	·	·	·	·
C[C@H]1CN([C@@H](C)CO)C(=O)c2cc(NC(=O)Cc3ccccc3)ccc2O[C@H]1CN(C)CC1CCCCC1	2	·	·	·	·	·	·	·
O=C(O)c1ccc(N/N=C/c2ccc(-c3cccc(Cl)c3)o2)cc1	?	1.0*	16*	6.2*	25	6	13*	7.6*
COc1ccc(NC(=O)N(C)C[C@@H]2OCCCC[C@@H](C)Oc3ccc(NC(=O)CCC(F)(F)F)cc3C(=O)N([C@@H](C)CO)C[C@H]2C)cc1	0	·	·	·	·	·	·	·
O=C(OCC(=O)N1CCCCCC1)c1ccccc1Br	54*	0	12*	4.5*	14	5.7*	10*	5.3*
Cc1ccc(CC(=O)O/N=C(\N)c2ccccn2)cc1	15	-1	11*	5.0*	40*	2	4.0*	3.2*
Cc1nn(-c2ccccc2)c(C)c1CN	·	-1	-2	0	-1	0	·	·
CO[C@H]1CN(C)C(=O)c2cc(NC(=O)C3CC3)ccc2OC[C@@H](C)N(CCC(F)(F)F)C[C@H]1C	3	·	·	·	·	·	·	·
C[C@@H]1CN([C@H](C)CO)C(=O)Cc2cc(NC(=O)C3CCCCC3)ccc2O[C@@H]1CN(C)S(=O)(=O)c1ccc(F)cc1	1	·	·	·	·	·	·	·
O=C(Nc1cccc(-c2ccc(N3CCOCC3)nn2)c1)c1ccccc1Cl	54*	0	6	5.2*	-3	1	5.2*	5.0*
SMILES	esBAF inh	ssDAF-12 act	hgDAF12 agonist	DAX1 inh	Wnt act	hcDAF-12 act	DAX1 inh confirm	SF1 mutant ctr
O=c1[nH]c(N/N=C\c2ccc3c(c2)OCO3)nc2ccccc12	-2	1	13*	4.9*	-2	4	6.5*	3.3*
COc1cccc(C(NC(C)=O)c2nc(-c3ccc(F)cc3OC)cs2)c1 (configuration not stated)	-12	-1	3	5.8*	-7	-1	6.6*	3.3*
O=C(Nc1ccc2c(c1)CCC2)Nc1ccc(F)cc1F	71*	0	11*	5.5*	41*	2	9.9*	6.9*
Cc1cc(O)c(N=Nc2ccc(C(=O)O)cc2)cc1C	67*	0	8	5.2*	17	3	21*	7.7*
COc1ccc(NC(=O)N(C)C[C@H]2Oc3ccc(NC(=O)Cn4cnnn4)cc3C(=O)N([C@H](C)CO)C[C@H]2C)cc1	-2	·	·	·	·	·	·	·
COc1cccc(CNC(=O)Cn2cccc2C(=O)c2ccccc2C)c1	?	-1	1	0	2	2	·	·
O=C(Nc1ccc2oc(-c3ccccc3Cl)nc2c1)c1ncn[nH]1	?	0	10	6.7*	27	5.8*	14*	7.9*
COc1ccc(-c2ncncc2-c2ccccc2)c(O)c1	-10	-1	3	0	0	-2	·	·
Cc1ccc2nc(SCC(=O)c3ccccc3)nc(=O)n2c1	68*	0	12*	8.3*	12	4	9.2*	5.3*
COc1ccccc1NS(=O)(=O)c1cc(NC(=O)c2ccc(NC(C)=O)cc2)ccc1N1CCOCC1	4	-1	-4	7.0*	-3	-1	10*	0
CCOc1cccc(C2C(C(=O)c3ccc(C)o3)=C(O)C(=O)N2c2nnc(C)s2)c1 (configuration not stated)	0	-1	2	6.5*	1	1	6.0*	3.8*
CCc1nnc(NC(=O)c2cc(C)oc2C)s1	8	1	9	9.5*	?	5	7.9*	5.6*
CCNC(=O)C[C@H]1CC[C@@H]2[C@H](COc3ccc(NC(=O)Nc4c(C)noc4C)cc3C(=O)N2C)O1	0	·	·	·	·	·	·	·
COc1ccccc1CNC(=O)C[C@@H]1C[C@@H]2c3cc(NC(=O)C4CCC4)ccc3O[C@@H]2[C@@H](CO)O1	1	·	·	·	·	·	·	·
CCOc1cc(N2CCC(O)CC2)ccc1Nc1ncc2c(n1)N(C)c1ccccc1C(=O)N2C	·	0	-8	5.9*	13	4	0	-9
Cc1cc(C(=O)CSc2nc3ccc(Cl)cc3[nH]2)c(C)n1CC1CCCO1 (configuration not stated)	·	-2	-2	-2	·	-2	·	·
